hNpr1 antagonist: human Npr1 receptor antagonism. Potency, µM (series often up to 46.3 µM), inactives show at the highest dose activity change, negative = inhibition, hits mostly inhibitors. P16066. hit rate 1.6% among 76,000. HEK293 hNpr1 GloSensor cGMP, ANP-stimulated luminescence; calls by dose curve; also: nearly all actives have a fitted effect of over 60% in size
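Compound pre-incubated 30 min at room temperature on GloSensor-loaded HEK293 cells stably carrying hNpr1 and the pGS-40F cGMP biosensor. Stimulation uses hNppA at 0.1 nM final; luminescence is taken at baseline and 20 min post-agonist.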
FLuc inh: inhibitors of firefly (Photinus pyralis) luciferase; P08659; purified P. pyralis luciferase, luminescence, biochemical; Potency, µM (titrated, usually from 115 µM), actives largely listed as inhibitors; hit rate 2.5% among 76,000; also: nearly all actives have a fitted effect of over 65% in size
Target sequence (P08659 whole entry, looked up): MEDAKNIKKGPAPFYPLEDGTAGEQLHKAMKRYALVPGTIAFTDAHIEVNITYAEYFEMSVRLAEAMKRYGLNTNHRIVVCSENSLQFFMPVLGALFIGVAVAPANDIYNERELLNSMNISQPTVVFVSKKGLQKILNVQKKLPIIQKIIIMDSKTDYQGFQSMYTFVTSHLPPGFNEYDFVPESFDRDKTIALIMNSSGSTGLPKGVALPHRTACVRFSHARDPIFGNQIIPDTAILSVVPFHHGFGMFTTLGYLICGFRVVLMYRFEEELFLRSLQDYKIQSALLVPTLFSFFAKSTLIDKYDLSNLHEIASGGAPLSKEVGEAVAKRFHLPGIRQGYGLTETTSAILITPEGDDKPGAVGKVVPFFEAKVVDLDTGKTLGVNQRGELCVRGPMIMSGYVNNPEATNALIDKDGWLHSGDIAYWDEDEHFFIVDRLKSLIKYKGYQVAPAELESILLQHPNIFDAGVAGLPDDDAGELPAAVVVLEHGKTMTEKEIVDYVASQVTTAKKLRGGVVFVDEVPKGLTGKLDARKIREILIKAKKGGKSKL
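Purified P. pyralis luciferase (10nM final) in 50mM Tris acetate pH 7.5, 10mM Mg acetate, 0.01% Tween-20, 0.05% BSA with 10uM D-luciferin and 10uM ATP. Compounds titrated qHTS. Luminescence imaged on CCD.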
NIH3T3 tox: NIH 3T3 cell cytotoxicity; Potency, µM (series often up to 96.7 µM), inactives show at the top dose activity change, negative = cytotoxicity, usual class: inhibitors; hit rate 4.3% among 94,000; NIH 3T3 viability, CellTiter-Glo ATP luminescence, 48-72 h; also: nearly all actives have a fitted effect of over 55% in size
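Cells were seeded at 400 per well, treated with pin-transferred compound, and kept 48 or 72 hr at 37 °C before CellTiter-Glo addition and luminescence imaging of cellular ATP.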
HEK293 tox: kills HEK 293 cells; hit rate 6.6% among 94,000; HEK 293 viability, ATP luminescence (CellTiter-Glo), 48-72 h; Potency, µM (series often up to 115 µM), without a hit: at the highest dose activity change, negative = cytotoxicity, hits mostly inhibitors; AID 1345083; also: nearly all actives have a fitted effect of over 60% in size
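CellTiter-Glo luminescence (cellular ATP) was read after 48 or 72 hr of compound exposure at 37 degree Celsius. Cells were HEK 293 plated at 250 cells/well.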
GPT2 inh: inhibitors of human GPT2 alanine aminotransferase; Potency, µM (titrated, usually from 57.7 µM), without a hit: top-dose activity change, negative = inhibition, hits mostly inhibitors; hit rate 0.25% among 100,000; Recombinant GPT2, coupled pyruvate oxidase/HRP Amplex Red fluorescence; Q8TD30; also: nearly all actives have a fitted effect of over 60% in size
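GPT2 10ng/uL, a-KG 250uM, L-Ala 2mM, HEPES pH7.5 + 0.0001% Tween; 30 min RT. Then Amplex mix (PO/HRP/ThPP), 30 min RT dark, fluorescence. AOA 50uM used as positive control.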
* hit, by the source's call; i = inactive; ? = inconclusive; nt = no result shown; [ ] = remark or other dose. Shown are actives, neighbours in structure and some others; about 10% of the full set was active somewhere. Unless noted, calls follow the shape of the dose curve; as a rule, active = well fitted curve in the direction sought with a large enough effect; inconclusive = small, poorly fitted or top-dose-only effect, or another doubt; inactive = no such curve, though single readings can be large; an effect the other way counts as inactive or inconclusive. % is scaled to controls: 0 for no effect and ±100 for the full control effect; potency is read from the fitted curve at half-maximal effect.

SMILES	hNpr1 antagonist	FLuc inh	NIH3T3 tox	HEK293 tox	GPT2 inh
O=C(NCc1cccc(Cl)c1)c1noc(-c2ccc(F)cc2)n1	3%	i	25µM*	?	i
CN(Cc1cc(C[C@@H]2C[C@H](NC(=O)COc3ccccc3)C2(C)C)no1)c1ccccc1	?	i	?	?	-9%[88.5 µM]
COc1ccc(CNC(=O)c2cc3n(n2)CC(c2ccc(Cl)cc2)OC3)cc1OC (centres undefined)	?	i	?	?	-7%
COc1ccc(CNC(=O)[C@@H]2Cc3nc[nH]c3CN2Cc2ccc(C(=O)O)cc2)cc1	4%[70.6 µM]	i	-11%[174 µM]	-6%[172 µM]	-4%[88.5 µM]
COc1cc(Cl)ccc1C(=O)NC1CCN(c2cc(-c3ccc(F)cc3)[nH]n2)CC1	-4%	i	35µM*	?	-4%
COc1ccccc1-c1ccnc(N[C@H]2CO[C@H]3[C@@H]2OC[C@@H]3NS(=O)(=O)c2ccc3ccccc3c2)n1	?	i	?	32µM*	-21%
COCc1cn(C[C@H]2C[C@@H](NC(=O)c3ccc4c(c3)OCO4)[C@H](O)[C@@H]2O)nn1	-3%[70.6 µM]	i	1%[138 µM]	i	-8%[88.5 µM]
CC(C)c1ccc(CC(=O)N2CCCc3ncc(C(=O)N4CCCC[C@@H]4Cc4ccccc4)cc32)cc1	-7%	i	35µM*	45µM*	?
CCCNCc1ccc(-c2ccccc2)o1	-1%	i	i	-6%	?
C[C@H]1CCCN1C(=O)c1nnc(CNc2ccccc2Cl)n1-c1ccccc1	-29%[70.6 µM]	i	100µM*	?	1%[88.5 µM]
Cc1csc(NC(=O)c2nc3c(o2)CCN(Cc2c(C)noc2C)CC3)n1	-1%[70.6 µM]	63µM*	50µM*	-26%[172 µM]	-7%[88.5 µM]
CC(C)NC(=O)NC[C@H]1O[C@@H](CC(=O)NC2CC2)[C@H](O)[C@@H]1O	3%[70.6 µM]	i	1%[174 µM]	-4%[172 µM]	0%[88.5 µM]
c1ccc(CCCc2noc(-c3ccc(N4CCCNCC4)nc3)n2)cc1	4%	?	?	22µM*	-2%
CC1=C[C@@H](CN(C)C)[C@H](C(C)C)C[C@H]1Cc1nc2c(C)cccc2[nH]1	4%[70.6 µM]	i	89µM*	100µM*	-3%[88.5 µM]
c1ccc(CN2CCNc3cc(-c4cccnc4)ncc3C2)cc1	3%[70.6 µM]	i	-23%[138 µM]	?	i
COc1ccc(NC(=O)N2CCc3c(C(=O)Nc4ccccc4)cccc32)cc1	4.5µM*	?	?	?	i
O=C(NCc1ccccc1)C1=NO[C@@H]2CN(Cc3ccc(O)c(Cl)c3)C[C@H]12	-13%[70.6 µM]	i	?	71µM*	i
COc1ccc(C2Cn3nnc(-c4nc(-c5ccccc5F)no4)c3CO2)cc1 (centres undefined)	?	i	i	-8%	i
CC(=O)NCC(=O)N1Cc2ccccc2CC2(CCCN(CC3CCNCC3)C2)C1 (centres undefined)	nt	nt	i	i	0%
COCCN1C(=O)c2cccn2CC1CNC(=O)Cc1c(C)noc1C (centres undefined)	9%	i	i	2%	i
COc1ccc(-c2noc([C@@H]3C[C@@H](O)CN3C3CCCCC3)n2)cc1	5%[70.6 µM]	71µM*	?	?	?
N#Cc1cccc(CN2CCOC[C@H]2c2ncc(-c3ccc(F)cc3)[nH]2)c1	0%[70.6 µM]	i	?	63µM*	i
O=C(CCC1CCN(C(=O)C2CC(=O)N(C3CC3)C2)CC1)Nc1ccc2c(c1)OCCO2 (centres undefined)	5%	i	-26%	i	i
Cc1cc(C)c(CNC(=O)c2cc(-c3ccccc3C)cc3c2OCCN3C(C)C)c(=O)[nH]1	0%	i	?	?	-8%
CC(C)NC(=O)c1nc2cccnc2n(CCc2ccccc2)c1=O	nt	nt	?	20µM*	i
COCCNc1ccc2nnc(-c3ccc(C)cn3)n2n1	3%[70.6 µM]	i	112µM*	-4%[230 µM]	3%[88.5 µM]
COc1cccc(C(=O)NCCn2ccn3nc(-c4ccc(C)c(C)c4)cc3c2=O)c1	-19%	?	-9%	-20%	i

Bioassay records deposited in PubChem by National Center for Advancing Translational Sciences (NCATS).
